The campaign covered roughly 330,000 compounds. About 7,300 (2.2%) were called active. The sample as a whole holds a higher share of actives than the screen did. Unmarked numbers belong to inactive results.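 Rule for the calls: active = inhibition of at least 40%; inactive = the rest.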
Assay: growth inhibition of tim10-1 ts yeast – luminescence, uHTS, primary screen (AID 463190);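 note: mutant grown at 25 °C; 0% = DMSO wells with yeast and 100% = wells holding no yeast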
Details: S. cerevisiae tim10-1 ts strain growth, BacTiter-Glo, 24 h; at 20 µM; hits give high values

SMILES	inhibition
CCC(C(=O)OCC(=O)Nc1c(Cl)cc(Cl)cc1Cl)c1ccccc1 (centres undefined)	39.5%
CCCc1cc(-c2nc(-c3ccc(C)cc3)cs2)ccn1	42.5% (active)
O=C(O)CSCc1ccc(C(=O)O)o1	3.55%
N/C(=N\OC(=O)Nc1ccc(Cl)c(Cl)c1)c1ncc(C(F)(F)F)cc1Cl	49.2% (active)
CCc1ccc(-c2cc(C(=O)NCc3ccco3)c3ccccc3n2)s1	45.4% (active)
Cc1nc(NC(=O)CN(C)S(=O)(=O)c2ccc(Cl)cc2)sc1C	4.21%
CCCCOC(=O)CCCc1ccc([N+](=O)[O-])cc1[N+](=O)[O-]	28.7%
CCOC(=O)C1(C(F)(F)F)N=C(N(C)C)OC(N(C)C)=N1	0.707%
O=C(/C=C/c1ccccc1)N/C(=C/c1ccccc1)C(=O)Nc1ccccc1O	32.3%
O=C(COC(=O)c1ccc(S(=O)(=O)N2CCc3ccccc3C2)cc1)NC(=O)NCc1ccco1	0.504%
CC(C)c1cc(C(N)=O)c(NC(=O)c2cccc(COc3ccc(Br)cc3)c2)s1	40.9% (active)
O=C1c2cccc(OCC(=O)N3N=C(c4cccs4)CC3c3ccc(F)cc3)c2CCN1Cc1ccccc1 (centres undefined)	19.6%
COc1ccc(C(=O)NC(=S)Nc2ccccc2N2CCN(S(C)(=O)=O)CC2)cc1OC	25%
Clc1ccc(C2CC(c3cccs3)n3ncnc3N2)cc1Cl (centres undefined)	44.6% (active)
COc1ccc(/C(N)=N/OC(=O)Oc2ccccc2)cc1	5.03%
CCCOc1cccc(C(=O)NCCCNC(=O)c2cccnc2)c1	-5.09%
COc1ccc(NC(=O)c2sc(N3CCOCC3)nc2-c2ccccc2)c(OC)c1	33.9%
Cc1nc(-c2ccc(Cl)cc2)sc1C(=O)NN	-3.83%
CC1Cc2ccccc2N1CC(=O)Nc1ccc2c(c1)OC(F)(F)O2 (centres undefined)	20.8%
Cc1nc(SC(C)C)[nH]c(=O)c1Cc1ccccc1	18.7%
O=C(NCc1ccc(Cl)cc1)NCc1ccc(Cl)cc1	-35.2%
O=C(CCNC(=O)c1ccc(Br)cc1)NCCCc1ccccc1	7.38%
Cc1ccnc(NC(=O)Cn2ccc([N+](=O)[O-])n2)c1	14.6%
COc1ccc(C(C[N+](=O)[O-])n2nc(C)cc2C)cc1 (centres undefined)	43.3% (active)
CCC1CCCCN1CCCNC(=O)c1cc2c(Cl)nc3ccccc3c2s1 (centres undefined)	32.7%

SMILES	inhibition
CN1C/C(=C/c2cccs2)C(=O)/C(=C\c2cccs2)C1	19.2%
COc1ccc(NC(=O)CCNC(=O)Cn2cnc3sc4c(c3c2=O)CCCC4)cc1OC	-10.3%
COc1ccc(S(=O)(=O)NCc2cccnc2)cc1NC(=O)c1ccc(C)cc1	8.35%
CC(=O)NC(Cc1ccccc1)C(=O)NC1CCN(c2ncccc2[N+](=O)[O-])CC1 (centres undefined)	10.4%
CC(C)c1ccc(S(=O)(=O)NC2CCCC2)cc1	19%
O=C1c2cccnc2C(Nc2ccc(S(=O)(=O)N3CCCCCC3)cc2)N1Cc1ccccc1 (centres undefined)	34.2%
Cc1csc(NC(=S)Nc2cccc(Cl)c2)n1	29.1%
O=c1nc2s/c(=C\c3ccco3)c(=O)n2nc1Cc1ccccc1	63% (active)
CCCCCCCCCCCCCCCC(=O)OC/C=C(C)/C=C/C=C(C)/C=C/C1=C(C)CCCC1(C)C	40.7% (active)
CCCN(CCC)c1c([N+](=O)[O-])c(=O)oc2ccccc12	11%
Cc1ccc(CSCC(N)C(=O)O)cc1 (centres undefined)	13.8%
O=C(Nc1ccc2sc3ccccc3c(=O)c2c1)c1ccccc1Cl	4.71%
COc1ccc(/C(=N\O)c2nccc3cc(OC)c(OC)cc23)cc1OC	17.4%
Cc1ccccc1/C=C\c1nc(O)c([N+](=O)[O-])c(=O)[nH]1	-8.34%
CCn1nccc1C(=O)Nc1ccc(S(=O)(=O)NC23CC4CC(CC(C4)C2)C3)cc1	26.7%
O=c1oc(-c2ccccc2NS(=O)(=O)c2ccc(Cl)cc2)nc2ccccc12	39.6%
CC(C)(C)NC(=O)NC(=O)COC(=O)CCC1CCCCC1	40.3% (active)
Cc1cc2nc(-c3ccc(NC(=O)c4cccnc4)cc3)oc2cc1C	12.5%
Nc1nonc1-n1nnc(C(=O)N/N=C/c2c[nH]c3ccccc23)c1-c1ccccc1	11.6%
COc1ccc2nc(Nc3nc4cc5c(cc4s3)OCCO5)sc2c1	47.7% (active)
COC(C(=O)NCc1ccccc1C)c1ccccc1 (centres undefined)	-2.01%
CCOC(=O)c1ccc(N=C2SC(C(=O)NC)CC(=O)N2CCc2ccccc2)cc1 (centres undefined)	8.86%
Cc1ccc2c(c1)N(CCCC(=O)NCc1cccnc1)C(=O)CO2	-19.6%
Cc1cc(C)c2c(n1)sc1c(=O)n(-c3ccccc3)c(=O)[nH]c12	4.48%
O=C(CSc1nnc(-c2cccs2)n1Cc1ccco1)c1ccc2c(c1)OCO2	-3.98%

SMILES	inhibition
COc1ccccc1CNC(=O)CCCN1C(=O)NC2(CCCC2)C1=O	6.1%
Cc1ccccc1OCC(=O)Nc1ccc(S(=O)(=O)N2CCOCC2)cc1	37.4%
Nc1ccccc1/C=N\N=C/c1ccccc1N	7.02%
CCOc1cc2c(Cl)ncnc2c(OCC)c1OCC	19.3%
Cn1cccc1C(C#N)c1ccccc1C#N (centres undefined)	10.1%
Cc1ccccc1Nc1nc(N)nc(COC(=O)CCC(=O)c2ccc(F)cc2)n1	15.1%
Cc1cccc(N=Nc2c(C)[nH]n(-c3ccccc3)c2=O)c1	20.1%
CCCC1CCC(=NNC(=S)NCCc2ccccc2)CC1 (centres undefined)	-25.5%
COc1cccc(C(=O)N/N=C(\C)c2cccc(NC(=O)c3ccc(F)cc3)c2)c1OC	20.1%
CCOC(=O)c1nnn(-c2nonc2-n2cccc2)c1CN1CCC(C(=O)OCC)CC1	31.9%
CNC(=O)c1[nH]cnc1C(=O)N[C@@H](CC(C)C)C(=O)OCc1ccccc1	18.1%
CCOC(=O)C(=CNc1cccc(C)n1)C(=O)OCC	-6.8%
CCCCn1c(SCC(=O)N2CCOCC2)nc2c1c(=O)n(C)c(=O)n2C	0.276%
O=S(=O)(/C=C/c1ccccc1)N1CCNCC1	7.28%
CCCN(C(=O)CSc1nnnn1C)c1c(N)n(Cc2ccccc2)c(=O)[nH]c1=O	-2.11%
Cc1ccc(S(=O)(=O)NC2CCCCCC2)cc1	21.3%
CC(=O)c1cccc(OCC(=O)OCC(=O)Nc2cc(S(=O)(=O)N3CCCCC3)ccc2C)c1	1.6%
COc1ccc(Cl)cc1NC(=O)[C@@H]1CCCN1C(=O)c1cccs1	33.9%
O=C(CNC(=O)c1ccccc1)NCC(=O)OCc1ccc(Cl)cc1	-23.2%
O=C(/C=C(O)/C=C/c1ccc(O)cc1)/C=C/c1ccc(O)cc1	4.38%
O=C(Nc1nnc(CCOCCOCCc2nnc(NC(=O)c3ccco3)s2)s1)c1ccco1	-13%
CCOc1cc(-c2conc2N)cc(OCC)c1OCC	41.9% (active)
CC(C)CC(=O)N/C(N)=N/c1nc2ccccc2s1	19.6%
COc1ccc(NC(C)=O)cc1NC(=O)CN1CCN(C2c3ccccc3-c3ccccc32)CC1	41.6% (active)
COc1ccc(-c2c(C#Cc3ccsc3)c3cc(-c4ccc(CN5CCOCC5)cc4)ccc3n2C)cc1	15.1%

SMILES	inhibition
O=C(CN1CCN(c2ncc(C(F)(F)F)cc2Cl)CC1)Nc1ccc2c(c1)OCO2	28.8%
CC(C)(C)NC(=O)NC(=O)COC(=O)C1c2ccccc2Oc2ccccc21	23.3%
Cc1cc(OC(=O)c2c(Cl)cccc2Cl)nc(C)n1	35%
CC(C)C(O)C1CCN(Cc2nc(Cc3ccccc3Cl)no2)CC1 (centres undefined)	15.8%
COC(=O)[C@H](C(C)C)n1c(C)c(C(C)=O)c(C(C)=O)c1C	0.67%
NS(=O)(=O)c1ccc(CCNC(=O)Nc2ccc(Cl)cc2)cc1	8.7%
Cc1ccc2c(c1)c1ncnc(N3CCc4ccccc4C3)c1n2C	44% (active)
O=c1c2cc(-c3ccccc3)sc2nc2n1N=C(c1cccs1)CS2	20.5%
CCOc1cccc(-c2nn3c(-c4ccccn4)nnc3s2)c1	42% (active)
Cc1cccc(NC(=S)NCc2ccc3[nH]c4c(c3c2)CCCC4)c1	41.3% (active)
Cc1ccc(S(=O)(=O)N2CCN(C(=O)CSc3cc(C)ccc3C)CC2)c(C)c1	23.1%
N#Cc1ccc(CSc2nnc(-c3ccccn3)n2-c2ccc(Cl)cc2)cc1	40% (active)
O=C(Cc1ncc(C(F)(F)F)cc1Cl)Nc1cccc(Br)c1	47.5% (active)
CN(Cc1ccccc1)CC(O)COc1ccc(CNCc2cc3ccccc3s2)cc1 (centres undefined)	-10.1%
COc1ccccc1C(=O)NNC(=O)c1ccc(NC(=O)c2ccccc2)cc1	-9.84%
COc1ccc(S(=O)(=O)Nc2ccc(O)c(Sc3nc4ccccc4s3)c2)cc1	44.6% (active)
Cc1cc(C)nc(SCC(=O)c2ccc(Cl)cc2)n1	7.83%
O=S(=O)(/N=C(/Nc1ccccn1)c1ccccc1)c1ccc(Cl)cc1	20.8%
CN(NS(=O)(=O)c1cccs1)c1ncc(C(F)(F)F)cc1Cl	15.9%
CCOc1ccc(NC(=O)c2ccc(NC(=O)CN3C(=O)C(=O)N(CC(C)C)C3=O)cc2)cc1	2.57%
O=C(COC(=O)CCc1ccc(S(=O)(=O)N2CCOCC2)cc1)Nc1cccc(Cl)c1	5.19%
S=C(NCCCc1ccccc1)Nc1ccc(Br)cc1	64.1% (active)
Cc1cccc(C)c1NC(=O)CN(C)C(=O)CCC(=O)c1ccccc1	9.26%
CCC(C)(C)n1nnnc1C(c1cccs1)N1CCN(c2nc3ccccc3s2)CC1 (centres undefined)	36.1%
